Bioassay records from PubChem.
GLP-1R agonist: GLP-1 receptor (human) agonism; Potency, µM (top dose mostly 45.6 µM), for inactives: at the top dose activation, usual class: activators; 380,000 compounds, 0.007% hits; HEK293 GLP-1R CRE-luciferase, luminescence, 4-6 h; cells express a hypersensitive GLP-1R form; P43220; also: potency is read from the fitted curve at half-maximal effect; % of control where 0% means no effect
Target sequence (P43220 whole entry, looked up): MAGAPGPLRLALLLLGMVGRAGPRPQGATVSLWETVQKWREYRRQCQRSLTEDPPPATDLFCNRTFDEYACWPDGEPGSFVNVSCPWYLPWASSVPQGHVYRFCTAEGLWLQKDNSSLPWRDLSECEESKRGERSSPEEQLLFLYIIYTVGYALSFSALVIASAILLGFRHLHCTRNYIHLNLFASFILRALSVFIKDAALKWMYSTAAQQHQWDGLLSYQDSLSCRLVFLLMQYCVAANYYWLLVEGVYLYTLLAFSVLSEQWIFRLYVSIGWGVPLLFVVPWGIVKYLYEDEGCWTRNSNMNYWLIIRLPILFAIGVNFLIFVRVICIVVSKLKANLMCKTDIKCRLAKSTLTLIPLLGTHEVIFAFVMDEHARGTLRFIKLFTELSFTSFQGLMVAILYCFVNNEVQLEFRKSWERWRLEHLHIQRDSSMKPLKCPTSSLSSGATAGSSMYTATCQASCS
D3 antag: blocks the human D3 dopamine receptor | max response, negative = inhibition, % | AID 652054 | 360,000 compounds, 2.5% hits | D3R cells, DiscoveRx beta-arrestin luminescence, antagonist mode; hits give low values; in the data active = max response below about -50%; inconclusive = no clear call, values can overlap the other calls; also: % is scaled to controls: 0 for no effect and ±100 for the full control effect
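Cells expressing the human receptor were seeded at 1500 cells/well, incubated overnight at 37 degrees C in 5% CO2, then exposed to library compounds with dopamine controls for 90 minutes at 37 degrees C before luminescent detection.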
GLP-1R inv ag: GLP-1 receptor (human) inverse agonism | P43220 | HEK293 GLP-1R CRE-luciferase, luminescence, 24 h; GLP-1R form is constitutively active | Potency, µM (highest dose often 38.3 µM), inactives show at the highest dose activity change, negative = inhibition, actives largely listed as inhibitors | 410,000 compounds, 1.6% hits | AID 624417; also: potency is read from the fitted curve at half-maximal effect; % is scaled to controls: 0 for no effect and ±100 for the full control effect; nearly all actives have a fitted effect of over 55% in size
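Inverse agonists were sought by their lowering of basal cAMP reporter luciferase output in HEK293 cells stably carrying constitutively active human GLP-1R, after 24 h compound treatment.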
DRD3 agonist: agonists of human D3 dopamine receptor; D3R DiscoveRx beta-arrestin cells, luminescence, 90 min; max activation, %; 410,000 compounds, 0.58% hits; AID 652048; in the data active = max activation above about 30%; also: 0% is about no effect
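Cells at 1500/well, incubated overnight, then treated with pinned compounds (dopamine as control) for 90 min at 37 degrees C. DiscoveRx reagent added for 30 - 60 minutes at room temperature; luminescence read.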
* marks the source's active call; other numbers are inactive results; u = inconclusive; x = no result given. Only some compounds are listed: those with a hit (about 4.3% of all), similar ones and a draw of the others. Unless noted, calls follow the shape of the dose curve; as a rule, active = well fitted curve in the direction sought with a large enough effect; inconclusive = small, poorly fitted or top-dose-only effect, or another doubt; inactive = no such curve, though single readings can be large; an effect the other way counts as inactive or inconclusive.

SMILES	GLP-1R agonist	D3 antag	GLP-1R inv ag	DRD3 agonist
Cc1ccc(NC2=Nc3ccccc3CS2)cc1	-18%	-26	6.3µM*	0
COc1ccc(-c2ccc(NS(=O)(=O)c3ccc(NC(C)=O)cc3)cc2)nn1	x	x	8%	4
C[C@H](CO)N1C[C@H](C)[C@@H](CN(C)Cc2ccc3c(c2)OCCN3C)OCc2cnnn2CCCC1=O	-5%	-88*	21%	-5
Cc1cccnc1C(NC(=O)C1CCN(Cc2ccc(Cl)cc2)CC1)c1ccccc1 (centres undefined)	-1%	-102*	u	-29
Fc1ccc(-c2csc3ncnc(N4CCc5ccccc5C4)c23)cc1	-3%	43	u	46*
Cc1ccc(C2c3[nH]c4ccccc4c3CCN2C(=O)Nc2ccc(C)c(C)c2)cc1 (centres undefined)	x	x	7.9µM*	-12
O=C(Nc1ccc(C(=O)OCc2cc(=O)n3ccsc3n2)cc1)c1cccc(F)c1	x	x	12%	-14
Cc1ccc(C)c(OC(=O)CSc2nnc(-c3ccc4c(c3)OCO4)o2)c1	x	x	11%	5
Cc1nn(Cc2c(F)c(F)c(F)c(F)c2F)c(C)c1NC(=O)c1ccc(COc2ccccc2Cl)o1	-3%	-1	10µM*	3
O=[N+]([O-])c1ccc(O)c(NC(=S)Nc2ccccc2)c1	9%	-78*	u	-7
O=C(NCCCOc1cccc(CN2CCCCC2)c1)c1ccc(Cl)c(Cl)c1	2%	-98*	u	-38
CC(C)CC(=O)NCC1(N(C)C)CCCCC1	x	x	17%	-16
CCOC(=O)NC(NCCc1ccccc1)(C(F)(F)F)C(F)(F)F	-3%	-6	-1%	31*
Cc1cc(CC(C)C)n(-c2nc3ccccc3c(=O)n2OCc2ccccc2)n1	1%	23	7.1µM*	-7
Cc1c(Cl)cccc1NC(=O)CCCCCN1C(=O)CCC1=O	-2%	-5	4%	-5
O=C(Nc1ccccc1Cl)NN1CCCCCC1	27%	14	2µM*	7
CCN(CC)C(=O)Nc1ccc(OC[C@H](O)CNC(C)(C)C)c(C(C)=O)c1	-1%	x	x	x
Oc1cc2c(c(Cl)c1O)CCNCC2c1ccccc1 (centres undefined)	27%	x	1%	x
Cc1nc(NCc2ccco2)c2c3c(sc2n1)CCC3	-19%	5	51%	5
Cc1sc2ncn(CC(=O)NCCCN3CC(C)CC(C)C3)c(=O)c2c1S(=O)(=O)N1CC(C)CC(C)C1 (centres undefined)	10%	-90*	2%	-28
Cc1ccnc(OC(C(=O)O)C(OCc2ccccc2)(c2ccccc2)c2ccc(C(F)(F)F)cc2)n1 (centres undefined)	-2%	24	10µM*	11
Clc1ccccc1OCCCCN1CCNCC1	1%	u	u	-13
Cc1ccc2ccc3cc(C(=O)N4CCN(c5ccccc5)CC4)nc3c2[nH]1	-12%	x	u	4
O=S(=O)(c1ccc2c(c1)OCCO2)N1CCC(c2nc3ccc(Cl)cc3[nH]2)CC1	-25%	u	u	-5
CC(C)CSc1nc(N2CCOCC2)c2c(c1C#N)CC(C)(C)SC2	3%	2	u	5
SMILES	GLP-1R agonist	D3 antag	GLP-1R inv ag	DRD3 agonist
O=C(Nc1ccc(CN2CCCCC2)cc1)Nc1ccccc1Cl	15%	-52*	u	-28
CCOc1cc(CNc2ccc3c(c2)OCCO3)cc(Br)c1OCC	1%	40	2.2µM*	4
COc1ccc(C(=O)Nc2ccccc2-c2nc3ccccc3s2)cc1OC	5%	x	7%	7
COc1ccc(-c2nc3ccccc3c(=O)[nH]2)cc1	1%	13	-27%	4
CSc1ccc(CCNC(=O)c2ccc(-n3c(C)cc4c3CCCC4)cc2)cc1	x	x	-10%	-7
COc1cc(NCc2ccc3nc(N)nc(N)c3c2C)cc(OC)c1OC	25%	x	x	-11
O=C1C=CC(=O)N1CCCCCCCCCCN1C(=O)C=CC1=O	2%	-100*	u	-19
O=C(CSc1nnc(-c2ccncc2)n1Cc1ccco1)OC1CCCCC1	-10%	12	50%	-5
COc1ccc(Cl)cc1NC(=O)CN(C)C(=O)c1cc2c(s1)CCCC2	3%	-8	5µM*	-15
Cc1c(N/N=C(\C#N)C(=O)c2ccc(Cl)cc2)c(=O)n(-c2ccccc2)n1C	-4%	-80*	u	-23
COc1ccc(Nc2nc(-c3cccs3)cs2)c(OC)c1	-1%	-51*	-2%	-5
COc1ccc(-c2cc(C)no2)cc1S(=O)(=O)NCCCN1CCN(c2ccccc2)CC1	-1%	-58*	u	0
CCCCN1C(=O)C(=O)NC[C@H]1Cc1cccc2ccccc12	5%	-19	4%	-2
C/C=C(\C)C(=O)NCCN1C2=NC[C@H](C)N2C[C@@H]1Cc1ccc(OC)cc1	-3%	9	17%	-8
CCOC(=O)c1c(NC(=O)CSc2nc(-c3ccc(OC)cc3)cc(C(F)(F)F)n2)sc(C)c1C	1%	x	10%	-9
COc1cccc(/C=C/c2nc(C#N)c(NCCN(C)C)o2)c1	x	x	-11%	1
O=C(Nc1nc2ccccc2n1CCN1CCCCC1)C1CCCCC1	5%	-62*	u	-15
COCCNC(=O)c1ccc(-n2c(-c3ccccc3)cc3c2CCCCC3)cc1	x	x	-6%	-18
c1ccc(Cn2c(Cn3c(-c4cnccn4)nc4ccccc43)nc3ccccc32)cc1	12%	-22	u	-4
Cn1ncc2c(=S)nc(Cl)[nH]c21	4%	-27	10µM*	-6
CCCCN(c1nc2ccccc2nc1Cl)S(=O)(=O)c1ccc(C)cc1	16%	-1	10µM*	0
CN1CCC(N(Cc2cccs2)c2ccccc2)CC1	2%	x	x	-18
N#CC(CO)(Cc1ccc(OC(F)F)cc1)c1nc2ccccc2[nH]1 (centres undefined)	1%	7	-26%	1
O=C(/C(=C\c1ccccc1)c1nc2ccccc2[nH]1)c1ccc(Cl)cc1	9%	-71*	u	-3
O=C(CN1CCN(c2ccccn2)CC1)Nc1cc(C(F)(F)F)ccc1Cl	15%	0	u	6
COc1ccc(Cn2c(=O)c3oc4ccccc4c3n(Cc3cccc(C(F)(F)F)c3)c2=O)cc1	x	x	10%	-7
CCN(CC)S(=O)(=O)c1ccc(NCc2ccccc2)nc1	-1%	14	0%	33*
CSc1ccc(CC2C(=O)Nc3ccccc32)cc1 (centres undefined)	x	x	4%	-6
